Compound activity deposited in PubChem by several laboratories.
A selection: hits, their analogues and other compounds. The true share with any hit is near 3.3%.
Mcl1 Bid PPI: disrupts binding of human Mcl-1 to Bid peptide. Q07820. TR-FRET Mcl-1/Bid-Dy647 peptide binding, 1536-well. inhibition, % at 21.7 µM. 220,000 tested, 0.97% active. AID 1021;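 active means compounds that cut the binding signal by more than half at the single screening dose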;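 further: His-tagged Mcl-1 with europium anti-His antibody binding Bid BH3 peptide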
eIF4E 4G PPI: inhibitors of eIF4E and eIF4G interaction in translation initiation. P63073+Q04637. TR-FRET eIF4E-eIF4GI(517-606) binding, 2 h. inhibition, % at 21.7 µM. 220,000 tested, 0.37% active
Bim-Mcl-1: disrupts Bim peptide binding to human Mcl-1 | Bead-based flow cytometry, Bim peptide-Mcl-1 binding | inhibition, % at 10 µM | 190,000 tested, 0.1% active | AID 1009; in the data active means inhibition above about 40%
14-3-3 Bad inh: disrupts binding of bovine 14-3-3 zeta to phospho-Bad peptide; inhibition, % at 21.7 µM; TR-FRET 14-3-3zeta/Dy647-pBad peptide displacement, 1 h; 220,000 tested, 0.71% active; AID 781; P63103;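 active means inhibition above about 70%, limit read from the data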
Target sequence (P63103 whole entry, looked up): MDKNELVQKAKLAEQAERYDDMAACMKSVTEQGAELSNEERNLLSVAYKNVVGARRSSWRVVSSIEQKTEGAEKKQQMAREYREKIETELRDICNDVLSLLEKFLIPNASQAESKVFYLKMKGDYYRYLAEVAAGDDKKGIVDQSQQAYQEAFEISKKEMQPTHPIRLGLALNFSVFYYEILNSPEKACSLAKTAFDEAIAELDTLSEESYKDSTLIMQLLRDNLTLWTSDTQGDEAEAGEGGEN
p47phox inh: blocks human p47phox regulatory protein of NADPH oxidases; 220,000 tested, 0.53% active; p47phox/p22phox peptide binding, fluorescence polarization, 2 h; inhibition, % at 24.7 µM
Target sequence (P14598 whole entry, looked up): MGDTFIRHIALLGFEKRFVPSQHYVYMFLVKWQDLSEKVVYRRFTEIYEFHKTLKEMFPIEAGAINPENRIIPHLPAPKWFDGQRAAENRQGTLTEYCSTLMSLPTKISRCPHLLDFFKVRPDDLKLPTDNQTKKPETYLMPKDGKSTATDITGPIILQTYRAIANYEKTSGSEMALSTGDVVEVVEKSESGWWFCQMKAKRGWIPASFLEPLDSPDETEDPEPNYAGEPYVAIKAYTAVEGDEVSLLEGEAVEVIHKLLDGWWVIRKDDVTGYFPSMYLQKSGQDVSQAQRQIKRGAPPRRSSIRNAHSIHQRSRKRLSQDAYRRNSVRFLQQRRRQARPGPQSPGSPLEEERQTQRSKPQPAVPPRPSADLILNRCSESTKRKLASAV
Mcl1-Noxa inh: Mcl-1/Noxa interaction inhibition; Q07820; TR-FRET Mcl-1/Noxa peptide binding, 2 h; inhibition, % at 21.7 µM; 220,000 tested, 1.5% active; AID 1022;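 active means compounds that cut the protein-peptide binding signal by more than 50% relative to plate controls in a single-dose test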;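 further: His-tagged Mcl-1 with rhodamine Noxa BH3 peptide and terbium anti-His antibody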
Of the large screens only hits and unclear results are named; the others gave an inactive call; [ ] = dose if it differs, or a comment.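 How the source made its calls, unless noted: active means inhibition above about 30% (limit read from the data); inactive means the rest.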

O=C(CP(=O)(c1ccccc1)c1ccccc1)Nc1nc2ccc(Cl)cc2s1	Mcl1 Bid PPI 97 (no result: Bim-Mcl-1)
O=C(NCc1ccco1)C1CCCN1C(=O)Nc1ccc(Cl)cc1 (centres undefined)	none
CCSC(=S)Nc1c(C)n(C)n(-c2ccccc2)c1=O	none
O=C(Nc1cccc(S(=O)(=O)NC2=NCCCCC2)c1)c1cccnc1Cl	none (no result: Bim-Mcl-1)
NC(=O)CSc1nnc(-c2ccc3c(c2)OCO3)o1	none
CCOC(=O)Cc1csc(NC(=O)C(CC(C)C)NC(=O)C2CCCCC2)n1 (centres undefined)	none
O=C(CCC(=O)OCc1ccc([N+](=O)[O-])cc1)Nc1ccccc1Cl	none
Cc1nc(C)n(CC(O)COc2ccc3c(c2)CCC3)n1 (centres undefined)	Mcl1 Bid PPI 91.7
O=C(Nc1ccccn1)C(F)(F)C(F)(F)C(F)(F)C(F)(F)C(=O)Nc1ccccn1	none
C(=N\c1nc2ccccc2n1Cc1ccccc1)/c1cccs1	Mcl1 Bid PPI 50.7
O=C(NNC(=S)NCc1ccc(Cl)cc1)c1ccc2c(c1)OCO2	none
Nc1c(O)ccc2c1C(=O)c1ccccc1C2=O	p47phox inh 79.8, Mcl1-Noxa inh 77.5
Cc1cc(C(=O)NC2CCCc3ccccc32)no1 (centres undefined)	Bim-Mcl-1 46.0
COc1cc(Cl)c(C)cc1NC(=O)CSc1cc(Cl)ccc1Cl	Mcl1-Noxa inh 56.5
Cc1[nH]c2ccccc2c1CN1CCc2ccccc2C1	Mcl1 Bid PPI 51.1 (no result: Mcl1-Noxa inh)
CCOC(=O)c1ccc(NC(=O)CSc2nnc(Cn3c(=O)sc4ccccc43)n2C)cc1	p47phox inh active
COc1ccc(S(=O)(=O)/N=C2/C=CC(=O)C(C)=C2C)cc1	Mcl1-Noxa inh 67
COCCSc1nc(N)c2c3c(sc2n1)CN(C)CC3	none (no result: Bim-Mcl-1)
CC1(C)CC(=O)C(C=NCC2CCN(C(=S)Nc3cccc(Cl)c3)CC2)=C(O)C1	none
Oc1ccc(N=Nc2cccc(Cl)c2)cc1C=Nc1ccc(N2CCOCC2)cc1	Mcl1 Bid PPI 56.3, Mcl1-Noxa inh 86.5
Cc1cc(C)c2cc3c(N)c(C(=O)Nc4c(C)[nH]c(=O)[nH]c4=O)sc3nc2c1	Mcl1-Noxa inh 54
Nc1nc(CCOc2ccc(F)cc2)cs1	p47phox inh 40
O=C(O)C(Cc1ccccc1)N1C(=O)/C(=C/c2ccccc2)SC1=S (centres undefined)	none
O=C(c1cccnc1)N1CCN(Cc2cccc(Br)c2)CC1	14-3-3 Bad inh 71
COc1ccc(S(=O)(=O)c2ccc(OC)cc2)cc1	none
COc1ccc(N2Cc3cccc(C(=O)N4CCOCC4)c3C2=O)cc1	none
N#Cc1cccc(N=c2ssnc2Cl)c1	eIF4E 4G PPI 54.3
O=C(Nc1ccc(F)cc1)N1CCCN(c2ccc(C(F)(F)F)cn2)CC1	Mcl1 Bid PPI 83 (no result: Bim-Mcl-1)
COc1ccccc1Nc1nc(-c2sc(NC(=O)c3ccc([N+](=O)[O-])cc3)nc2C)cs1	Mcl1-Noxa inh 86
Cc1cc(C)cc(OCC(=O)N/N=C/c2ccccn2)c1	none (no result: Bim-Mcl-1)
CCn1c(C)nc2cc(C(=O)N/N=C/c3ccc(O)c(O)c3O)ccc21	eIF4E 4G PPI 77.9, Mcl1-Noxa inh 95.2
CCSC(=S)c1c(C)[nH]n(-c2ccccc2)c1=O	none (no result: Bim-Mcl-1)
CCOc1ccsc1C(=O)OC	none (no result: Bim-Mcl-1)
O=C(COc1ccccc1C(=O)N/N=C\c1ccc(O)c(O)c1)N/N=C/c1ccc(O)c(O)c1	Mcl1-Noxa inh 100
O=C(NCc1cccnc1)/C(=C\c1ccc(-c2ccc(Cl)c(Cl)c2)o1)S(=O)(=O)c1ccccc1	Mcl1 Bid PPI 55
CC(NS(C)(=O)=O)C(c1cccs1)N1CCN(C)CC1 (centres undefined)	none
Cc1nc(C)c(C(=O)Nc2ncc([N+](=O)[O-])s2)o1	Mcl1-Noxa inh 69.2
CCOC(=O)Nc1sc(=S)n(C)c1C	14-3-3 Bad inh 84
COCc1cc(CN2CCCC(CNC(=O)c3ccc(F)cc3)C2)ccc1OC (centres undefined)	Bim-Mcl-1 40
CCOC(=O)CSC1=N/C(=C\c2ccc(OC)c(OC)c2)C(=O)N1C	14-3-3 Bad inh 73.8[fluorescence artefact?]
CCOC(=O)c1ccc(Nc2ccc(-c3ccc(OC)c(OC)c3)nn2)cc1	14-3-3 Bad inh 81
COc1ccc(NC(=O)C2CC(=O)N/C(=N/NC(=O)c3ccc(Cl)cc3)S2)cc1 (centres undefined)	none (no result: Bim-Mcl-1)
CCCn1c(=O)c(Br)cn(-c2ccccc2C)c1=O	none (no result: Bim-Mcl-1)
COc1ccccc1/C=C(/C(=O)OCC(=O)Nc1ccc(N(C)C)cc1)c1ccccc1	Mcl1-Noxa inh 69
O=C(CN1CCN(Cc2ccccc2Cl)CC1)N/N=C/c1ccccn1	Mcl1-Noxa inh 69 (no result: Bim-Mcl-1)
CCC(=O)Nc1cc(-c2cc3ccccc3oc2=O)ccc1OC	none
COc1ccc(N2Cc3cccc(C(=O)N4CCN(C(=O)c5ccco5)CC4)c3C2=O)cc1	Mcl1-Noxa inh 73.6
O=C(C(c1ccccc1)c1ccccc1)N1CCN(Cc2ccco2)CC1	14-3-3 Bad inh 71
CCOC(=O)C1=C(CP(=O)(c2ccccc2)c2ccccc2)NC(=O)NC1c1ccc(OC)cc1 (centres undefined)	Bim-Mcl-1 74
CSc1ccc(CNC(C)(C)CO)cc1	none
O=C(N/N=C\c1ccc(Cl)s1)c1ccc(Cn2cccn2)o1	none
Cc1ccc(-c2nc3ncccn3c2NC(=O)C2CC2)cc1	none
Cc1nn(C)c(C)c1CN(Cc1nc(CCC(C)C)no1)C(C)C	none
CC(CCc1ccccc1)NCc1ccncc1 (centres undefined)	14-3-3 Bad inh 89.6
CC1(C)C(=O)Nc2ccccc2N1C(=O)Cn1ncc(Cl)c(Cl)c1=O	Mcl1-Noxa inh 58.0 (no result: Bim-Mcl-1)
CC(C)CC1NC(=O)N(CC(=O)N2c3ccccc3NC(=O)C2(C)C)C1=O (centres undefined)	Mcl1-Noxa inh 82.4
CCCCNC(=O)c1c(N)n(/N=C/c2ccccn2)c2nc3ccccc3nc12	14-3-3 Bad inh 81
CC1(C)OC(=O)C(=Cc2ccc(-c3ccc(S(N)(=O)=O)cc3)o2)C(=O)O1	none
O=C(c1cccc([N+](=O)[O-])c1)N1CCN(Cc2ccc3c(c2)OCO3)CC1	none
O=C(NC1=NCCS1)c1ccccc1OCc1ccc(F)cc1	none
COCc1c(C(=O)OCC(=O)NCCN2C(=O)CSC2=O)oc2ccccc12	none
COc1ccccc1/C=C/C=N/n1c(-c2ccc(C)cc2)n[nH]c1=S	none
CCOc1ccc(CC(=O)C2=C(N3CCOCC3)CC(C)(C)CC2=O)cc1OCC	none
COc1ccc(-c2cc3ccccc3oc2=O)cc1NC(=O)c1ccc([N+](=O)[O-])o1	Mcl1 Bid PPI 65.2, 14-3-3 Bad inh 79.6[fluorescence artefact?], p47phox inh 40.2
O=C(COC(=O)c1ccccc1Br)Nc1cc(S(=O)(=O)N2CCOCC2)ccc1N1CCCC1	none
